HTT aggregate – qHTS Multiplex Assay to Identify Dual Action Probes in a Cell Model of Huntington: Aggregate Formation (GFP). PC12 HttQ103-GFP aggregates, Acumen cytometry, 40 h. Potency, µM (series often up to 46.1 µM), for inactives: at the top dose activity change, negative = inhibition, most hits filed as inhibitors. actives 1.1% (n = 220,000); also: % is scaled to controls: 0 for no effect and ±100 for the full control effect; nearly all actives have a fitted effect of over 60% in size
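Aggregate formation scored by laser-scanning cytometer (488 excitation, 500–530 emission) in lysed PC12 cells expressing Q103-GFP after 100 nM tebufenozide induction; library tested in dose series, with ATPLite reagent added in the multiplex.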
Lamin A splicing – qHTS Assay for Modulators of Lamin A Splicing | AID 1487, 2009 | HeLa LMNA splicing GFP/RFP minigene ratio, 48 h | actives 0.01% (n = 200,000) | Potency, µM (titrated, usually from 46.1 µM), for inactives: at the highest dose ratio change, negative = inhibition, most hits filed as inhibitors; active = well fitted inhibition curve with a large enough effect in the signal ratio, with a control signal flat, not every such curve was filed as active; inconclusive = small, poorly fitted or top-dose-only effect, or effect the other way, or a change in a side signal; the % refers to the signal ratio; also: % is scaled to controls: 0 for no effect and ±100 for the full control effect
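Read-out is the ratio of GFP to DsRed2 object intensity, acquired by 488 nm laser-scanning cytometry on HeLa lamin A-EGFP minigene reporter cells. Compound incubation 48 hrs at 37 °C in Opti-MEM with 2% FBS; DMSO 0.5% final.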
Epigenetic derep – Quantitative High-Throughput Screen for Regulators of Epigenetic Control. actives 0.2% (n = 280,000). Potency, µM (titrated, usually from 53.9 µM), for inactives: at the top dose GFP activation, usual class: activators. murine LDR cells, GFP reporter derepression, 30 h; also: % of control where 0% means no effect; nearly all actives have a fitted effect of over 60% in size
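Readout is the number of GFP-expressing murine LDR cells, counted by cytometry following washing. Cells were treated with compound for 30 h at 37 C; the stably integrated CMV-GFP locus is normally silent.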
HTT ATP protect – qHTS Multiplex Assay to Identify Dual Action Probes in a Cell Model of Huntington: Cytoprotection (ATP) | Potency, µM (titrated, usually from 56.4 µM), for the others: cytoprotection (ATP increase), actives largely listed as activators | AID 1471, 2008 | PC12 HTT-Q103 induced, cytoprotection, ATP luminescence, 40 h | actives 0.14% (n = 230,000); also: % of control where 0% means no effect; nearly all actives have a fitted effect of over 45% in size
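Readout: ATPlite luminescence (ATP level). Model: stable PC12, inducible Htt exon1 Q103-GFP. Inducer: tebufenozide, 100 nM final. Compounds: dose series. No G418 in medium.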
NPSR antagonist – qHTS Assay for Antagonists of the Neuropeptide S Receptor: cAMP Signal Transduction | Potency, µM (top dose mostly 38.3 µM), inactives show at the highest dose activity change, negative = inhibition, hits mostly inhibitors | CHO-NPSR cells, cAMP TR-FRET, antagonist mode | actives 1% (n = 220,000) | AID 1461, 2008 | Q6W5P4; also: % is scaled to controls: 0 for no effect and ±100 for the full control effect; nearly all actives have a fitted effect of over 50% in size
Target sequence (Q6W5P4 whole entry, looked up): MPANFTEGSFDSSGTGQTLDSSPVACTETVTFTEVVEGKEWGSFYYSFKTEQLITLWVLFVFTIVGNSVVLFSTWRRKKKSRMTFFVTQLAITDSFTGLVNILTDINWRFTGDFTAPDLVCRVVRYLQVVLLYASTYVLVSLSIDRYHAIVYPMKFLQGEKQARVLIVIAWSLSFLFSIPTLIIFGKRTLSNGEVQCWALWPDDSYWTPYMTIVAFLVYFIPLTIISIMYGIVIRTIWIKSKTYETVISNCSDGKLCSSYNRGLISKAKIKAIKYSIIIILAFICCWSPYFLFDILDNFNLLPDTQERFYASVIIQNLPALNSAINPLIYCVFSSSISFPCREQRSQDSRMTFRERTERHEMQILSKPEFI
* hit, by the source's call; ? = inconclusive; . = no result given; [ ] = dose if it differs, or a comment. Rows were chosen to be rich in hits. Some 1.5% of all compounds tested hit in one or more screens of this group. Unless noted, calls follow the shape of the dose curve; as a rule, active = well fitted curve in the direction sought with a large enough effect; inconclusive = small, poorly fitted or top-dose-only effect, or another doubt; inactive = no such curve, though single readings can be large; an effect the other way counts as inactive or inconclusive. Potency is read from the fitted curve at half-maximal effect.

SMILES	HTT aggregate	Lamin A splicing	Epigenetic derep	HTT ATP protect	NPSR antagonist
CCOC(=O)Cn1c(=O)n(C2CCCCC2)c2nc(-c3ccc(C(C)C)cc3)nc(C(N)=O)c21	.	11%[46 µM]	3%	.	.
CCCCCC(=O)O[C@]1(C(C)=O)CC[C@H]2[C@@H]3CCC4=CC(=O)CC[C@]4(C)[C@H]3CC[C@@]21C	?	?	2%	.	10µM*
CC(C)CCCC(C)C1CC(=O)C2=C3CCC4CC(O)CCC4(C)C3CCC21C (configuration not stated)	32%	.	.	-15%	.
O=c1c(-c2ccccc2)nc2cnc(N3CCOCC3)nc2n1Cc1ccc(F)cc1	.	?	.	-23%	.
CNC(=O)c1cccc(-n2c(C)nc3cccnc32)c1C	.	.	-4%	.	.
CCOC(=O)C(C)(C)[C@H](O)C(C)C	.	.	.	-1%[10 µM]	.
Cc1ccc(S(=O)(=O)NC(=O)NC2CCCCC2)cc1	20%	.	.	-21%	.
Cc1ccc(Cl)cc1N1CCN(C(=O)C2CCN(S(=O)(=O)c3cccnc3)CC2)CC1	11µM*	-14%	0%	10%	?
COc1ccc(C(=O)NCc2ccc3c(c2)CCN3C(C)=O)c(OC)c1	.	9%[46 µM]	0%	.	.
CCOC(=O)c1ccc(NC(=O)CSc2nc3ccccc3c(=O)n2CCC(=O)NC2CCCCC2)cc1	.	27%[46 µM]	-1%	.	.
Cc1ccnc(N/C=C(\C#N)c2nc(-c3cccc(Br)c3)cs2)c1	-2%	-5%	16µM*	-18%[10 µM]	-9%[46.1 µM]
CCOC(=O)C1CCN(C(=O)c2c(C)oc3c2C(=O)c2ccccc2C3=O)CC1	-1%	?	2%	.	6%
O=C(c1ccc(S(=O)(=O)Cc2ccccc2Cl)c([N+](=O)[O-])c1)N1CCN(c2ccccn2)CC1	16µM*	.	4%	-202%	-8%
O=C(CSc1ncn[nH]1)Nc1nc(-c2ccccc2)ns1	22µM*	1%	-3%	3%[0.074 µM]	-28%[46.1 µM]
COc1ccc(C(=O)Nc2ccccc2)cc1S(=O)(=O)Nc1ccc(Br)cc1	.	.	-1%	.	.
Cc1ccc2[nH]c3c(N4CCCCCC4)ncnc3c2c1	8.9µM*	?	0%	9%[1.9 µM]	?
CS(=O)(=O)Nc1ccc(Nc2c3ccccc3nc3ccccc23)cc1	.	.	.	-41%[10 µM]	.
Cc1cccc2cc3c(nc12)SC(=NCC1CCCO1)N(Cc1ccco1)C3 (configuration not stated)	-19%	-8%	0%	8%[10 µM]	10µM*
N=C(N)SC(c1ccccc1)c1ccccc1	.	.	.	28%[10 µM]	.
O=c1c2c(nc3c(-c4ccc(Cl)cc4)c[nH]n13)CCCC2	7.1µM*	?	-2%	-58%	-17%[46.1 µM]
COc1ccc(NC(=O)CCCOc2cc(=O)n(C)c3ccccc23)c(OC)c1	.	.	1%	.	.
COc1cccc(N2CCN(c3c(C#N)c(C(F)(F)F)nn3C)CC2)c1	11µM*	?	-1%	26%	-11%[46.1 µM]
CN1/C(=C\C=O)C(C)(C)c2ccccc21	?	?	0%	-20%	9%
O=C(CSCc1ccc(F)cc1)N1CCN(c2ccc(Cl)cc2)CC1	.	-13%[46 µM]	4%	.	.
N#C/C(=C\c1ccc(O)cc1)c1nc2ccccc2o1	7%[9.22 µM]	.	1%	9%[10 µM]	-51%
SMILES	HTT aggregate	Lamin A splicing	Epigenetic derep	HTT ATP protect	NPSR antagonist
CN(C)S(=O)(=O)N(CC(=O)NCCSc1ccc(Cl)cc1)c1ccccc1	.	.	0%	.	.
COc1ccc(-c2nnc(SCC(=O)N(C)Cc3ccccc3)o2)cc1OC	.	.	-2%	.	.
C[C@@]1(C(NC(=O)Cc2ccccc2)c2ccc(-c3ccccc3)cc2)C[C@H]1C1CCCCC1 (some centres not stated)	.	.	1%	6%	.
O=C(Nc1ccc(Cl)cc1)c1cc(S(=O)(=O)N2CCOCC2)cs1	10µM*	?	-1%	-48%	1%[46.1 µM]
CC1CCCCN1c1cc2c(cc1F)c(=O)c(S(=O)(=O)c1ccccc1)cn2Cc1ccccc1 (configuration not stated)	.	14%[46 µM]	-3%	.	.
C[C@@H]1CC=C[C@H]2[C@H]1C(=O)N(Cc1ccccc1)[C@H]2c1ccc2ccccc2c1Br	-42%[9.22 µM]	.	2%	-35%[10 µM]	10µM*
Cc1ccc(C(=O)C[n+]2cc(-c3ccc(C)cc3)n3c2CCCCC3)cc1	0.89µM*	5%	5%	-76%	-2%[46.1 µM]
Cc1ccc(-c2noc(-c3nnn(CC(=O)Nc4ccc(C)c(Cl)c4)c3N)n2)cc1	.	.	8%	.	.
CC(O)CN(C)CC/C=C1/c2ccccc2CSc2ccccc21 (configuration not stated)	8.9µM*	?	1%	6%[10 µM]	12%
CC1=CC(C)(C)Nc2ccc(OC(=O)CN3C(=O)c4cccc5cccc(c45)C3=O)cc21	?	?	?	-114%	1%[46.1 µM]
CCOc1ccc(CSC2=NCCN2)cc1Cl	-17%	7%	1%	-18%[10 µM]	7%[46.1 µM]
C/C(=N\N=C(N)N)c1cccc(Cl)c1	5µM*	.	1%	-183%	-2%
CCc1ccc(C(=O)c2cn(CC(=O)Nc3cc(F)ccc3F)c3nc(C)ccc3c2=O)cc1	.	.	20µM*	.	.
C=C1CC[C@H](O)C/C1=C/C=C1\CCC[C@]2(C)[C@H]1CC[C@H]2[C@@H](C)/C=C\[C@@H](C)C(C)C	.	?	0%[16.9 µM]	-33%[17.1 µM]	.
CN(C)c1ccc(-c2nc3ccccn3c2/N=C/c2ccc(Br)cc2)cc1	-24%	?	-2%	-29%[10 µM]	10µM*
O=C(O)/C=C/C(=O)NC1CCCCC1	3.5µM*	14%	-1%	-58%[10 µM]	9%
CSc1nc2nc3c(cn2n1)C(=O)CC(c1ccccc1)C3 (configuration not stated)	8%	6%	-5%	2%	-8%[46.1 µM]
N=c1n(Cc2ccc(Cl)cc2)c2ccccc2n1CC(O)COc1ccccc1 (configuration not stated)	14µM*	?	0%	0%[10 µM]	?
O=C(CSc1nc(-c2ccco2)cc(C(F)(F)F)n1)Nc1ccccc1C(F)(F)F	?	-6%	0%	3.2µM*	-38%
O=C(Nc1cccc(Cl)c1Cl)c1cc(S(=O)(=O)NCc2ccc3c(c2)OCO3)ccc1F	.	?	3%	.	.
OCCNc1ncnc2ccc(Br)cc12	9%	?	0%	-3%	4%[46.1 µM]
COc1ccc(CNc2cc(-c3ccoc3)ncn2)c(OC)c1	.	?	.	-18%	.
Cc1nnc(N/N=C/c2cc([N+](=O)[O-])c(N3CCC(C)CC3)cc2N2CCC(C)CC2)n1N	?	?	1%	-23%	10µM*

Screens deposited in PubChem by National Center for Advancing Translational Sciences (NCATS).
